Data reported in PubChem BioAssay AID1745849 (National Center for Advancing Translational Sciences (NCATS), 2022).
Hit rate of the full screen: of about 2,100 compounds, about 320 (15%) were called active. About 52% were inconclusive and are not listed. Calls come from the whole dose curve; as a rule, active = well fitted cell-killing curve with a large enough effect; inconclusive = small, poorly fitted or top-dose-only effect, or effect the other way; inactive = flat fitted curve, though single readings scatter. The list shows a part of the results.

Experiment: Viability Counterscreen for CMV-Luciferase Assay of Inhibitors of ATXN expression; note: nearly all actives have a fitted effect of over 55% in size
Conditions: HEK-293 CMV-luciferase cells viability, protease fluorescence, 24 h; activity change, negative = cytotoxicity: at the top concentration
How it was run: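 Cells: HEK-293/CMV-luc in phenol-red-free DMEM, 2 hr settle. Cpd dose, 24 hr, 37 °C, 5% CO2. Viability: Gly-Phe-AFC 25 uM final, 30 min, fluor. Then SteadyGlo, 5 min RT, lumin.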
% is set by controls: 0 for no effect and ±100 for the full control effect; potency is the fitted concentration of half-maximal effect.

Row | SMILES | activity change, negative = cytotoxicity | Potency
1 | O=C(CSc1nnnn1-c1ccccc1)Nc1nsc(-c2ccccc2)n1 | 6.34% [at 57.5 µM] (inactive) | 
2 | Cc1ccccc1N=Nc1ccc(O)c2ncccc12 |  | 7.94 µM (active)
3 | COc1ccc(N(CC(=O)N2CCN(c3ccc(Cl)cc3)CC2)S(=O)(=O)c2c(C)n[nH]c2C)cc1 | 1.04% (inactive) | 
4 | COC(=O)c1ccsc1NC(=O)CN1CCN(Cc2ccc3c(c2)OCO3)CC1 | 9.4% [at 57.5 µM] (inactive) | 
5 | COc1cc(OC)cc(-c2cc3nc(C)c(CCC(=O)NCc4ccccc4)c(C)n3n2)c1 | 0.755% [at 57.5 µM] (inactive) | 
6 | Cc1noc2ncnc(N3CCN(c4cccc(Cl)c4)CC3)c12 | 7.33% [at 57.5 µM] (inactive) | 
7 | Cc1cc(C)cc(NC(=O)CCC(=O)Nc2cc(C)on2)c1 | 16.8% (inactive) | 
8 | CCc1noc(C)c1C(=O)N1CCSC1=Nc1cccc(Cl)c1C | -14.3% [at 57.5 µM] (inactive) | 
9 | COc1cccc(OC)c1C(=O)OCC(=O)NC(=O)NCc1ccccc1 | 2.4% (inactive) | 
10 | CCCOc1ccc(C(=O)NC(=S)NNC(=O)c2c(-c3ccccc3)noc2C)cc1 | -3.9% (inactive) | 
11 | CC1CCN(Cc2c(C(=O)N/N=C/c3cc(Br)ccc3O)nnn2-c2nonc2N)CC1 | -14% (inactive) | 
12 | COc1ccc(CNc2ncnc3c2[nH]c2ccccc23)cc1 |  | 14.1 µM (active)
13 | COc1ccc2nc(C)cc(SCC(=O)N/N=C/c3ccc(O)cc3O)c2c1 |  | 7.94 µM (active)
14 | Cc1cc(OCC(=O)Nc2ccc(Br)cc2)cc2c1C(=O)CC(C)(C)O2 | -10.4% (inactive) | 
15 | N=c1n(CCN2CCCCC2)c2ccccc2n1CC(O)c1ccc(Cl)c(Cl)c1 (stereo not drawn) |  | 20 µM (active)
16 | O=C(Oc1c(CN2CCOCC2)cc(Cl)c2cccnc12)c1cccs1 | 6.23% [at 57.5 µM] (inactive) | 
17 | CN(C)CCNc1cccc2sc3ccc(O)cc3c(=O)c12 |  | 12.6 µM (active)
18 | Cc1nc(Oc2ccc(S(=O)(=O)N3CCOCC3)cc2Cl)c2c3c(sc2n1)CCCC3 | -19.1% (inactive) | 
19 | CCN(CC)CCn1nc2c3c(cccc3c1=O)-c1ccccc1-2 |  | 11.2 µM (active)
20 | O=C(N/N=C/c1cc(Br)ccc1O)c1ccncc1 | -12.8% (inactive) | 
21 | COc1cc(/C=C/c2ccc3cccc(O)c3n2)cc(OC)c1OC | -28.4% [at 57.5 µM] (inactive) | 

Row | SMILES | activity change, negative = cytotoxicity | Potency
22 | O=C(NC(=S)N1CCN(c2ccc(F)cc2)CC1)c1cccs1 | -10.7% (inactive) | 
23 | COc1cccc(NC(=O)CSc2nc3ncc(Br)cc3[nH]2)c1 | 5.16% (inactive) | 
24 | Cc1ccc(CN2CCC(c3nc4ccc(Cl)cc4[nH]3)CC2)cc1 | 0.46% [at 57.5 µM] (inactive) | 
25 | O=C(CCN1C(=O)C2CC=CCC2C1=O)Nc1nc(-c2ccc(F)c(F)c2)cs1 (stereo not drawn) | -9.32% [at 57.5 µM] (inactive) | 
26 | CN(CC(=O)Nc1cccc(F)c1)CC(=O)Nc1cccc2ccccc12 | -9.2% [at 57.5 µM] (inactive) | 
27 | CCOC(=O)N1CCN(S(=O)(=O)c2ccc(C(=O)NNc3nc4c(C)cc(C)cc4s3)cc2)CC1 |  | 1.58 µM (active)
28 | CCOC(=O)c1c(NC(=O)COC(=O)c2ccccc2NC)sc(C(=O)N(C)C)c1C | -3.31% (inactive) | 
29 | Cc1ccc(C(=O)CN2C(=O)c3ccccc3S2(=O)=O)cc1 | 1.75% (inactive) | 
30 | c1ccc2c(c1)c1c(c3ccccc32)CN2CCCC2C1 (stereo not drawn) | -17.1% [at 57.5 µM] (inactive) | 
31 | O=C(N/N=C/c1cc(Br)ccc1OC(=O)c1ccc(Br)cc1)c1ccncc1 | 10.1% [at 57.5 µM] (inactive) | 
32 | Cc1cc(C)nc(/N=C(\N)Nc2ccc(C(C)C)cc2)n1 | -6.78% (inactive) | 
33 | COc1cccc(/C=N/NC(=O)CC(C)O)c1OC/C=C/c1ccccc1 (stereo not drawn) | -8.29% (inactive) | 
34 | CN1C(=O)/C(=C/c2ccccc2F)Sc2ccc(C(=O)N3CCCC3)cc21 | -30% [at 57.5 µM] (inactive) | 
35 | Cc1cc(C)c(S(=O)(=O)/N=C2\C=C(Nc3ccc(C(=O)O)cc3)C(=O)c3ccccc32)c(C)c1 |  | 2 µM (active)
36 | CC(=O)c1cccc(NC(=O)c2cccc3c(-c4cccc(C(N)=O)c4)coc23)c1 |  | 11.2 µM (active)
37 | O=C(CCc1ccccc1)N/N=C/c1cc(Br)ccc1O | -29.8% (inactive) | 
38 | O=C(Nc1nonc1-c1ccc(Cl)cc1)c1ccccc1 | -28.7% [at 57.5 µM] (inactive) | 
39 | CN1C2CCC1/C(=C\c1ccccc1)C(=O)/C2=C\c1ccccc1 |  | 10 µM (active)
40 | O=[N+]([O-])c1cc(CN2CCN(c3ccccc3)CC2)c(O)c2ncccc12 |  | 11.2 µM (active)
41 | CCn1ccnc1CN1CCCC(C(=O)c2ccc3cc(OC)ccc3c2)C1 (stereo not drawn) | 4.36% (inactive) | 
42 | O=C(c1ccc(Cl)s1)N1CCN(c2nc3ccccc3s2)CC1 | 8.44% (inactive) | 

Row | SMILES | activity change, negative = cytotoxicity | Potency
43 | O=C(Nc1ccc(F)cc1)c1sccc1SCc1cccc(C(F)(F)F)c1 | -14.2% [at 57.5 µM] (inactive) | 
44 | Cc1ccc(Cc2cnc(N3C(=N)SC(C)C3=O)s2)cc1 (stereo not drawn) | -1.76% (inactive) | 
45 | COc1ccc(-c2csc(Nc3ccc(S(N)(=O)=O)cc3)n2)cc1OC | -22.9% [at 57.5 µM] (inactive) | 
46 | Cc1ccc(NC(=O)COc2ccc(Br)cc2CO)cc1S(=O)(=O)N1CCOCC1 | -29.7% [at 57.5 µM] (inactive) | 
47 | O=c1c2c(-c3ccccc3)csc2nc2c3ccccc3c(NCCN3CCOCC3)nn12 | -22% (inactive) | 
48 | CCOc1ccc(C(=O)Nc2ccc(Cc3ccncc3)cc2)cc1Br | -12.6% [at 57.5 µM] (inactive) | 
49 | CCc1nc2ccccc2c(C(=O)OCC(=O)Nc2ccc(NC(C)=O)cc2)c1C | 3.49% (inactive) | 
50 | COc1ccc(C(=O)NNC(=S)NC(=O)C(C)(C)C)cc1 |  | 25.1 µM (active)
51 | O=S(=O)(c1ccc(F)cc1)c1snnc1-c1ccccc1 |  | 10 µM (active)
52 | COc1ccccc1CNc1nc(NCc2ccc(NC(C)=O)cc2)c2sccc2n1 | -1.81% (inactive) | 
53 | CCN(CC)S(=O)(=O)c1ccc(C(=O)Nc2ccc(Cc3ccncc3)cc2)cc1 | 3.95% [at 57.5 µM] (inactive) | 
54 | O=C(/C=C/c1ccccc1)NC(=S)NNC(=O)c1cnccn1 |  | 10 µM (active)
55 | CNc1ccccc1C(=O)OC(C)C(=O)Nc1ccc(Cl)cn1 (stereo not drawn) | -0.359% (inactive) | 
56 | CCN1CCN(c2ccc(Cl)cc2NC(=O)c2ccc(-n3nc(C)cc3C)cc2)CC1 | -12.5% [at 57.5 µM] (inactive) | 
57 | O=C(N/N=C/c1cc(Cl)ccc1O)c1ccccc1Br | 6.59% [at 57.5 µM] (inactive) | 
58 | Cc1cc(Br)ccc1NC(=O)c1cnc(N2CCN(c3ccccn3)CC2)c2ccccc12 | -2.71% (inactive) | 
59 | CCCCC(=O)OCC(=O)C1(O)Cc2c(O)c3c(c(O)c2C(OC2CC(NC(=O)C(F)(F)F)C(O)C(C)O2)C1)C(=O)c1c(OC)cccc1C3=O (stereo not drawn) |  | 8.91 µM (active)
60 | CC1CCCN(S(=O)(=O)c2ccc(C(=O)Nc3nnc(-c4ccccc4Cl)o3)cc2)C1 (stereo not drawn) | -14% (inactive) | 
61 | COc1cc2cc(C(=O)NC(C)c3cccc4ccccc34)c(N)nc2cc1OC (stereo not drawn) | 1.89% (inactive) | 
62 | Cn1c(SCc2ccc(C(C)(C)C)cc2)nnc1C1COc2ccccc2O1 (stereo not drawn) | -14.2% (inactive) | 
63 | CC(C)c1cccc(C(C)C)c1Nc1cn[nH]c1 | -15.4% (inactive) | 
